From PubChem
pPAFAH FP inh: pPAFAH enzyme inhibitors, primary screen, biochemical, fluorescence polarization, human. inhibition, % at 3.39 µM. recombinant pPAFAH, FP-rhodamine probe fluorescence polarization. Platelet-activating factor acetylhydrolase (Homo sapiens), Q13093. 330,000 tested, 1.5% active;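 active = inhibition above the mean inhibition across the screen plus 3 SD, cut at about 25% in these data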;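 note: inhibitors block binding of the rhodamine activity-based probe so polarization drops; 0% = enzyme with DMSO and 100% = wells lacking pPAFAH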
Target sequence (Q13093 whole entry, looked up): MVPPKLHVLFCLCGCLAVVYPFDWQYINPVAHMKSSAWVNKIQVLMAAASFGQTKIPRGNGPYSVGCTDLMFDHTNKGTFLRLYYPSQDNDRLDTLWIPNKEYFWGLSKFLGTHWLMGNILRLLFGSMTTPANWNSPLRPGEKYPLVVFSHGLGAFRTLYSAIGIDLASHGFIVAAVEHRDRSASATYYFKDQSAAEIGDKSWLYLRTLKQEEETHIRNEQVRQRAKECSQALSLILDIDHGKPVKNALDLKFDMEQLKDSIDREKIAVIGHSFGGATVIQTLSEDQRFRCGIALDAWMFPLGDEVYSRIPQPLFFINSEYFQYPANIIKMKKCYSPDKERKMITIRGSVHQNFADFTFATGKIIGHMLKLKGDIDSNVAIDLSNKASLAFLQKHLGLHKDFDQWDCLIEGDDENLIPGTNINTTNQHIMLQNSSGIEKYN
PAFAH1B2 FP inh: PAFAH1B2 enzyme inhibitors, primary screen, biochemical, fluorescence polarization, human | Platelet-activating factor acetylhydrolase IB subunit alpha2 (Homo sapiens), P68402 | inhibition, % at 3.39 µM | recombinant PAFAH1B2, FP-rhodamine activity probe | 340,000 tested, 1.2% active;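 active = inhibition above the mean of all tested compounds plus 3 SD, cut at about 24% in these data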;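 note: 0% = enzyme with DMSO and 100% = wells lacking PAFAH1B2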
Target sequence (P68402 whole entry, looked up): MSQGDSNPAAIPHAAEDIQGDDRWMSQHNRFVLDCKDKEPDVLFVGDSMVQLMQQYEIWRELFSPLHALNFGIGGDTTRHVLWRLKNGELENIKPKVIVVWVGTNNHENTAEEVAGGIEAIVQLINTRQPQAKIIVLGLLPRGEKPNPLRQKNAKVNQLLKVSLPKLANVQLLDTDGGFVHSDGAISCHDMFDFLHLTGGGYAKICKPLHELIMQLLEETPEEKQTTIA
PAFAH1B3 FP inh: PAFAH1B3 enzyme inhibitors, primary screen, biochemical, fluorescence polarization, human | Platelet-activating factor acetylhydrolase IB subunit alpha1 (Homo sapiens), Q15102 | recombinant PAFAH1B3, FP-rhodamine probe | inhibition, % at 3.39 µM | 340,000 tested, 0.28% active | AID 492972, 2010;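 active = inhibition above the screen-wide average of all tested compounds plus 3 SD, cut at about 25% in these data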;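 note: 0% = enzyme with DMSO only and 100% = wells lacking PAFAH1B3 protein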
M18AAP inhibitor: PfM18AAP inhibitors, malaria aminopeptidase, primary screen, biochemical, QFRET, recombinant enzyme; 290,000 tested, 1.2% active; inhibition, % at 7.35 µM; AID 1822, 2009; H-Glu-NHMec fluorogenic cleavage; M18 aspartyl aminopeptidase (Plasmodium falciparum 3D7);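 active = inhibition above the campaign mean inhibition over all tested compounds plus 3 SD, cut at about 28% in these data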;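 note: 0% = plate median of test compound wells and 100% = 2 mM ZnCl2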
Pemphigus Ab inh: inhibitors of pemphigus antibody binding to DSG3, primary screen, biochemical, bead-based, flow cytometry, scFv-GFP. 310,000 tested, 0.48% active. DSG3-coupled beads, scFv-anti-DSG3-GFP binding; active compounds read low. binding (percent of control), % at 10 µM;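 active = binding more than 3 SD below its plate's average and above zero; inconclusive = below that plate limit but binding exactly zero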;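 note: hits lower antibody fragment binding to DSG3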
PAFAH2 FP inh: PAFAH2 enzyme inhibitors, primary screen, biochemical, fluorescence polarization, human. inhibition, % at 3.39 µM. 340,000 tested, 0.99% active. Platelet-activating factor acetylhydrolase 2, cytoplasmic (Homo sapiens), Q99487. recombinant PAFAH2, FP-rhodamine activity probe. AID 492956, 2010;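 active = inhibition above the mean over all tested compounds plus 3 SD, cut at about 30% in these data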;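 note: inhibitors block probe labeling of enzyme so polarization drops; 0% = enzyme with DMSO and 100% = wells lacking PAFAH2 protein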
PAFAH2 confirm: PAFAH2 enzyme inhibitors, confirmation, biochemical, fluorescence polarization, human | shares compounds with PAFAH2 FP inh | recombinant PAFAH2, FP-rhodamine activity probe | inhibition, % at 3.39 µM | 2,300 tested, 65% active;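 active = mean inhibition over three repeats above a set limit taken from the earlier primary screen, cut at about 30% in these data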;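 note: inhibitor blocks binding of rhodamine activity probe so polarization falls; 0% = enzyme with DMSO and 100% = wells lacking PAFAH2 protein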
Active calls of the source: *; ? = inconclusive; · = no result shown. A selection: hits, their analogues and other compounds. The true share with any hit is near 3.8%.

SMILES	pPAFAH FP inh	PAFAH1B2 FP inh	PAFAH1B3 FP inh	M18AAP inhibitor	Pemphigus Ab inh	PAFAH2 FP inh	PAFAH2 confirm
Cc1nc(C)c(C(=O)OCC(=O)Nc2cccc(C)c2C)s1	15.3	1.0	1.9	·	104.9	66.3*	51.0*
Cc1cccc(NC(=O)COC(=O)c2ccccc2SCC(=O)N2CCCC2)c1	5.2	0.5	-1.9	2.5	100.4	88.4*	73.5*
COc1cccc(NC(=O)COC(=O)c2ccco2)c1	7.3	-0.5	-1.5	1.9	96.3	68.4*	63.1*
COc1cc(/C=C/C(=O)OCC(=O)NCc2ccco2)ccc1OCC#N	5.0	2.4	14.3	-5.8	98.6	43.7*	37.0*
COc1cc(NC(=O)COc2cccc3c2OC(C)(C)C3)cc(OC)c1OC	3.5	2.6	2.0	·	97.3	1.8	·
CC(=O)Nc1ccc(NC(=O)COC(=O)/C=C/c2ccc3c(c2)OCO3)cc1	-0.4	0.8	2.3	·	·	-6.5	·
Cc1nc2sc3c(c2c(=O)o1)CCC3	-6.8	7.9	3.6	4.5	109.1	60.1*	50.2*
COc1cccc(NC(=O)NCCC2=CCCCC2)c1	1.5	7.2	-1.0	-0.8	96.9	2.2	·
CC(C)(C)C(=O)C(C(c1ccccc1)N1CCOCC1)N1CCOCC1 (configuration not stated)	·	4.1	5.5	·	97.1	0.8	·
O=C(COc1ccc(S(=O)(=O)N2CCCC2)cc1)N1CCCCC1	3.1	-0.1	1.5	-3.7	107.4	-5.6	·
Cc1ccc(C(=O)ON=C2CCN(S(=O)(=O)c3ccccc3)CC2)cc1	13.5	0.6	2.9	1.5	·	89.8*	89.0*
O=C(COC(=O)c1ccc(F)cc1F)Nc1cc(S(=O)(=O)N2CCOCC2)ccc1Cl	·	3.1	10.8	·	96.5	34.4*	20.5
O=C(COC(=O)c1n[nH]c2ccccc12)Nc1ccccc1	-0.3	1.2	6.3	-4.1	97.4	76.2*	66.7*
O=C1CCC(C(=O)N2CCN(c3ccccc3)CC2)CN1CC1CCCCC1 (configuration not stated)	-1.4	0.5	7.0	-3.0	105.2	1.1	·
O=C(COC(=O)/C=C/c1ccc(C(F)(F)F)cc1)NCCC1=CCCCC1	7.0	1.4	-6.5	-0.6	102.3	7.4	·
Cc1ccc(-c2nnc(COC(=O)c3cccs3)o2)cc1	4.6	7.3	-4.5	-10.6	100.8	53.9*	37.9*
CN1CCN(S(=O)(=O)c2cccc(C(=O)Nc3ccc(Br)cc3Br)c2)CC1	-0.4	3.7	-1.5	1.6	95.9	1.7	·
COc1cccc(C(=O)O/N=C(\N)CS(=O)(=O)c2ccccc2)c1	20.6	-1.5	0.9	1.1	116.3	64.4*	45.2*
COc1ccc(NC(=O)COC(=O)CC2CCCC2)cc1	19.5	3.2	4.3	·	93.9	57.7*	47.0*
O=C1CSC(=S)N1N=Cc1c(O)ccc2ccccc12	·	5.5	16.0	·	94.1	41.9*	34.5*
Cc1ccc(S(=O)(=O)N2CCN(C(=O)COC(=O)COc3ccc(Cl)cc3C)CC2)c(C)c1	·	8.5	7.0	·	99.8	7.1	·
CC(NC(=O)COC(=O)c1ccc(N2CCCC2=O)cc1)c1ccc(F)cc1 (configuration not stated)	3.8	2.7	4.3	·	·	77.5*	67.7*
O=c1oc(-c2cccs2)nc2sc3c(c12)CCC3	-4.3	3.8	8.2	-1.4	99.3	55.9*	48.5*
CCNc1ccc(C(=O)OCC(=O)Nc2cc(C)on2)cc1[N+](=O)[O-]	2.0	-2.1	13.8	·	100.9	30.9*	30.7*
CC1CCCCC1NC(=O)COC(=O)/C=C/c1ccc2c(c1)OCO2 (configuration not stated)	11.7	6.0	4.8	-5.2	113.9	78.7*	84.0*
SMILES	pPAFAH FP inh	PAFAH1B2 FP inh	PAFAH1B3 FP inh	M18AAP inhibitor	Pemphigus Ab inh	PAFAH2 FP inh	PAFAH2 confirm
CS/C(N)=N/N=C/c1cc(Br)cc(Br)c1O	18.1	6.2	2.0	24.1	102.2	63.3*	43.4*
CSc1nc2[nH]c(=O)n(O)c(=O)c2n1Cc1ccccc1	·	13.2	-6.2	·	94.8	37.5*	7.7
Cc1c(C)c2c(OCC(=O)NCC(C)C)cc3c(c2oc1=O)CCC(C)(C)O3	·	4.0	6.3	-2.8	97.4	71.8*	51.7*
O=C(c1cnn2c(C(F)(F)F)cc(-c3ccccc3)nc12)N1CCCc2ccccc21	6.3	1.5	-1.1	-0.1	100.3	38.6*	39.0*
Cc1ccc(C(=O)NNC(=O)c2ccc(Br)s2)cc1S(=O)(=O)N1CCOCC1	5.3	0.6	4.4	·	100.7	38.7*	-4.1
CC(C)(C)c1ccc(NC(=O)COC(=O)c2ccc3ncsc3c2)cc1	-2.4	0.5	-4.5	·	111.6	23.4	·
CCC(C)n1ncn(-c2ccc(N3CCN(c4ccc(OCC5COC(Cn6cncn6)(c6ccc(Cl)cc6Cl)O5)cc4)CC3)cc2)c1=O (configuration not stated)	-1.8	3.8	2.5	-4.2	90.4	-8.6	·
C/C(=N\Nc1ccc(Cl)c(C(=O)O)c1)c1ccccn1	7.4	3.0	4.1	18.9	99.0	7.7	·
COc1ccc(CNC(=O)c2ccc(Cn3cc(Cl)cn3)o2)cc1	0.4	2.7	-1.1	0.0	·	-0.8	·
Cc1cccc(/C(N)=N/OC(=O)c2cccs2)c1	3.6	4.3	-2.2	3.6	·	44.8*	30.0*
O=C(COC(=O)/C=C/C(=O)OCC(=O)Nc1ccccc1F)Nc1ccccc1F	2.3	2.5	-2.1	6.3	89.9	4.8	·
CC(CNC(=O)COC(=O)c1cccnc1Cl)c1ccccc1 (configuration not stated)	·	3.8	5.1	·	105.8	11.9	·
CNc1ccc(C(=O)OCC(=O)NC(=O)NC2CCCCC2)cc1[N+](=O)[O-]	4.2	6.6	9.9	·	119.9	14.9	·
CCCS(=O)(=O)c1ccc(COC(=O)c2ccc(NC(C)=O)cc2)cc1	-2.2	-3.6	8.9	-0.3	105.0	30.2*	23.9
C/C(=N\Nc1cc(N2CCOCC2)ncn1)c1ccccc1	-0.5	-4.8	4.5	1.2	120.0	3.7	·
